KDM5B inh = blocks human KDM5B histone demethylase activity; Q9UGL1; KDM5B demethylase, FDH-coupled NADH fluorescence (FDH is formaldehyde dehydrogenase); Potency, µM (series often up to 57.7 µM), usual class: inhibitors; hit rate 2.6% among 220,000; active = well fitted inhibition curve with a large enough effect; note: nearly all actives have a fitted effect of over 70% in size
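Compound dilutions met 200 nM (final) KDM5BΔAP for 10 min at room temperature before substrate addition. The substrate mix held 12.5 µM H3K4me3 with cofactors 25 µM α-ketoglutarate and 50 µM Fe²⁺. NADH signal gain over 30 min defined activity.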
A number is an active result; - = inactive. Many of the other results were omitted from the sample, so hits are more common in it than they were.

SMILES	KDM5B inh
CCn1nc(C(=O)Nc2ccc(OC)cc2)c2ccccc2c1=O	-
COc1ccc(-c2noc(-c3cccn3CC(=O)NC3CCCCC3)n2)cc1F	-
O=C(c1ccc(N2C(=O)c3ccccc3C2=O)cc1)N1CCCCC1	-
Cn1ccc2c(C(=O)NCc3cccnc3)nc(-c3cccnc3)cc21	-
Cc1noc(C)c1S(=O)(=O)N1CCC2(C1)N=C(c1ccccn1)C(=O)N2 (configuration not stated)	-
CC(C)(C)NC(=O)N1CCOc2ccc(CN3CCc4ccccc4C3)cc2C1	-
Cc1cccc(NC(=O)c2ccc3c(c2)NC(=O)CS3)n1	-
C[C@H](C(=O)N1CCOCC1)C1CC[C@@]2(C)Cc3sc(CS(=O)(=O)C(C)(C)C)nc3[C@@H](C)[C@@H]2[C@H]1O (some centres not stated)	-
CCN(CC)C(=O)[C@@H]1C[C@@H](NC(=O)c2cc3c(s2)CCCC3)CN1C	-
COc1ccc(-c2ccc3c(c2)C(=O)N2CC[C@H](NC(=O)COCC(=O)O)[C@H]2C(=O)N3)cc1	20µM
COc1ccc(C(=O)NCC2Cn3cccc3C(=O)N2Cc2ccccc2)cc1 (configuration not stated)	-
Cc1ccc(CN2CCC(CNc3ccncn3)CC2)o1	-
Cc1ccc(NC(=O)CCc2ccnc(N3CCCC3)c2)c(C)c1	32µM
CCCN(C)C(=O)CCc1ccnc(N2CCOCC2)c1	25µM
COc1cccc(C(=O)N2CCC3(CC2)N=C(c2cccc(Br)c2)NO3)c1	-
O=C(NCc1ccc(Cl)cc1)c1cc(-c2ccc(F)cc2)on1	-
CCNC(=O)Cc1ccc(N(Cc2ccccc2)C(=O)c2ccco2)cc1	-
Cc1ccc(CNC2CCCc3c2cnn3Cc2ccccc2)s1 (configuration not stated)	-
C/C(=N\Nc1ccc(Br)cc1)c1ccc([N+](=O)[O-])cc1	-
CCc1[nH]c2ccc(CNC(=O)C3CC(=O)Nc4ccccc43)cc2c1C (configuration not stated)	-
COc1ccccc1Nc1ncc2c(n1)CN(C(=O)c1cc3ccccc3n1C)CCN2	40µM
CCC1CCCN(C(=O)Cn2cc(Br)c(=O)[nH]c2=O)C1 (configuration not stated)	-
Cc1ccc(CN2C[C@@H](CO)[C@H](c3nc(C)no3)C2)cc1	-
CC(C)c1ccc(CNC(=O)CSc2nc3ccccc3o2)cc1	-
COc1ccc(OCC2(C)COc3ccc(C(=O)NCc4ccco4)cc3N2)cc1 (configuration not stated)	18µM
SMILES	KDM5B inh
CCc1nnsc1C(=O)N(C)Cc1cccc(Cl)c1	-
O=C(COc1ccc(F)cc1)N1CCOc2ccc(CN3CCc4ccccc4C3)cc2C1	-
COc1ccc(OC)c2[nH]c(C(=O)NC(C)C(=O)Nc3nc(C)cs3)cc12 (configuration not stated)	-
COc1ccccc1CNC(=O)c1ccc2c(c1)CC(=O)N2Cc1ccc(F)cc1	-
O=C(N[C@H]1CCOC[C@H]1C1CCOCC1)c1ccoc1	-
CC(=O)Nc1ccc(CN2CCC3(CC2)CNC(=O)c2ccccc2O3)cc1	-
CCN(Cc1ccc(C(=O)Nc2cccc(C(=O)NC3CC3)c2)cc1)C(C)C	-
COCCN1C(=O)C(=O)/C(=C(/O)c2ccc(OC)c(C)c2)C1c1ccc(OC)c(OC)c1 (configuration not stated)	-
CC(C)c1nc2c(c(-c3ccc(Cl)cc3)n1)CCN(Cc1cccnc1)CC2	-
CN(C)C[C@@H]1CN(S(C)(=O)=O)C[C@H]1NC(=O)c1ccnn1C	-
COc1ccc(-c2ccc3c(c2)C(=O)N2CCN(C(=O)c4cccnc4)C[C@@H]2C(=O)N3)c(OC)c1	-
Cc1ccc(C2=NC3(CCN(C(=O)Cc4ccc(Cl)cc4)CC3)ON2)cc1	-
O=C(Cn1ccn2nc(-c3ccccc3)c(CO)c2c1=O)Nc1cc(Cl)cc(Cl)c1	-
Cc1oc2ccn(Cc3ccc(F)cc3)c(=O)c2c1C(=O)O	-
CN1C(=O)c2cccn2CC1CNC(=O)c1ccco1 (configuration not stated)	-
COc1ccc(N2CC(c3noc(-c4ccccc4OC)n3)CC2=O)cc1 (configuration not stated)	-
COc1cc(OC)c(OC)cc1CN1CCCC(C(=O)N2CCCCCC2)C1 (configuration not stated)	-
O=C(CSc1ccnc(=O)[nH]1)NCc1ccc(F)cc1	-
O=C1COc2ccc(-c3ccccc3F)nc2CN1Cc1ccccc1	-
COc1ccc(CN(C)C(C)c2nnc(-c3ccc(C)cc3)o2)cc1F (configuration not stated)	-
CCN(CC)C(=O)[C@@H]1CCC[C@@H](NC(=O)c2ccc(C#N)cc2)CN(C)C(=O)C1	-
COCCN1Cc2ccc(NCC(C)C)nc2C(C)(C(=O)Nc2cccc(F)c2)C1 (configuration not stated)	32µM
Cc1cnc(CCNS(=O)(=O)c2ccccc2)n1CC1CC1	-
CCN(CC)CCNC(=O)CCc1cc2cc(OC)ccc2[nH]c1=O	28µM
Cc1oc(-c2ccc(C(=O)NCc3cccnc3)cc2)nc1CS(=O)c1ccccc1 (configuration not stated)	-
CC(C)CNC(=O)Cc1c[nH]c2ncc(-c3cnn(C)c3)cc12	39.8µM
COc1ccc(CNC(=O)c2cccc(OCc3ccccc3)c2)cc1	-
CC(C)NC(=O)c1nc(-c2ccc(Cl)cc2Cl)c2cnccn12	79µM
